In the library only some 2.4% were active in any assay of this set; here they are far more common.
D2 antag: antagonizes the human D2 dopamine receptor | P14416 | HEK293 TREx D2 cells, calcium flux, dopamine EC80 | inhibition, % at 10 µM | actives 2% (n = 340,000); in the data active means inhibition above about 30%; inactive means below that, where a call was filed; further: 0% is about no effect
Target sequence (P14416 whole entry, looked up): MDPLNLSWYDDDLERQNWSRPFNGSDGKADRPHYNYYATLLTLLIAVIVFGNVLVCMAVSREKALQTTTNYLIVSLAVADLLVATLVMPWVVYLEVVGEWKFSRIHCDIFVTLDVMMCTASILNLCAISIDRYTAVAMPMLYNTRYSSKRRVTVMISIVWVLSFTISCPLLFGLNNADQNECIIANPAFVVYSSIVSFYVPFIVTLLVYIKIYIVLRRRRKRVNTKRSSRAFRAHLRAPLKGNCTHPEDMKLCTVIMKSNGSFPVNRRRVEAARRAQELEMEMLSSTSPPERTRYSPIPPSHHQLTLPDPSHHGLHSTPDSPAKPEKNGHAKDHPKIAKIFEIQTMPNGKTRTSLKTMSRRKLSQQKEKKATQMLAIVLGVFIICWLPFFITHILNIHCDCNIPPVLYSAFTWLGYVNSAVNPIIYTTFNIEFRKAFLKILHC
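Dopamine at EC80 is the agonist stimulus; test compounds precede it by 180 s. Calcium flux read kinetically in a force-coupled, inducible HEK293 T-REx D2 cell line.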
D2 ag-1: agonists of human D2 dopamine receptor. P14416. HEK293 T-REx D2 cells, calcium flux agonist mode. activation, % at 2 µM. actives 0.53% (n = 340,000);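 active means activation over 3 SD above normal in the single-dose calcium agonist read, cut at about 30% in these data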; further: 0% is about no effect
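HEK293 Trex D2 cells, tetracycline-induced, o/n 30 C 5% CO2; no-wash Ca dye, RT 30–90 min; 10-cycle baseline, 23 nl cpd added, kinetic Ca read 180 s; agonist hits = positive Ca response.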
D2 ag-2: agonists of human D2 dopamine receptor (beta-arrestin). P14416. DiscoveRx PathHunter D2 beta-arrestin, luminescence, 90 min; 100% = 57 uM dopamine signal. activation, % (concentration not given with the values). actives 0.084% (n = 360,000). AID 624465; in the data active means activation above about 40%; inconclusive means between about 15% and that limit
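DiscoveRx PathHunter D2 beta-arrestin cells (2,100/well) attached overnight, then compound-stimulated 90 min at 37 C in HBSS/10 mM HEPES/0.1% Tween-20 buffer; beta-galactosidase complementation read by luminescence after 1 h at ambient temperature. Dopamine 57 uM final (EC100) as control.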
D2 PAM-1: potentiates the human D2 dopamine receptor allosterically | DiscoveRx D2 beta-arrestin cells, luminescence, 90 min; 100% = 57 uM dopamine signal | potentiation, % (no concentration beside the values) | actives 0.23% (n = 360,000); in the data active means potentiation above about 50%; inconclusive means mostly about 30% to 49%
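PathHunter beta-arrestin assay in DiscoveRx D2 cells. Compounds were added with an EC20 of dopamine (50 nM final) for 90 min at 37 deg C. Luminescence was read 1 h after detection reagent, with 57 uM dopamine as the EC100 control.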
D2 PAM-2: positively modulates the human D2 dopamine receptor allosterically; HEK293 T-REx D2, calcium flux, EC20 dopamine potentiation; potentiation, % at 10 µM; actives 0.34% (n = 340,000); AID 485347;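 active means potentiation over 3 SD above the plate norm, cut at about 30% in these data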; further: 0% is about no effect
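Using a no-wash calcium dye in inducible, force-coupled HEK293 Trex cells expressing D2, we tracked fluorescence each second for 180 s after compound, then for 180 s after EC20 dopamine to detect augmented signalling.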
* marks the source's active call; other numbers are inactive results; ? = inconclusive; / = no result shown.

SMILES	D2 antag	D2 ag-1	D2 ag-2	D2 PAM-1	D2 PAM-2
CC(C)(C)c1ccccc1OCCOCCN1CCCCCC1	31.3*	-0.4	2.8	-10.3	-26.6
COc1cc(CN2CCC(Cc3ccccc3)CC2)c([N+](=O)[O-])cc1OC	14.9	0.8	-3.5	-20.9	-1.6
CN1/C(=C/C=N/n2cnnc2)C(C)(C)c2ccccc21	56.3*	-1.0	-0.5	1.9	/
CCOc1ccc(C(=O)NCC(c2cccs2)N(C)C)cc1OCC (centres undefined)	50.8*	-0.9	-1.6	-26.0	-27.6
CC1CCCN(Cc2c(O)ccc3c4c(c(=O)oc23)CCCC4)C1 (centres undefined)	36.0*	0.1	-4.6	-31.0	-20.2
O=C1C=C(c2ccccc2)CC(c2cccs2)C1n1cnc([N+](=O)[O-])c1 (centres undefined)	-25.4	-0.7	1.0	21.5	13.4
CCN(C(=O)c1cc2c(=O)n(CC)c3ccccc3c2s1)c1cccc(C(F)(F)F)c1	/	-0.4	/	/	15.2
COc1ccc(-n2nc([N+](=O)[O-])c(=NCCc3ccc(C)cc3)n2O)cc1	5.9	-0.6	?	70.9*	1.2
O=S(=O)(NCC1CCN(Cc2ccccc2)CC1)c1ccccc1C(F)(F)F	53.9*	1.2	0.8	-19.6	-25.2
CC(=O)C(C(C)=O)c1c(Cl)c(O)c(O)c2c(C(=O)c3ccccc3)coc12	2.7	0.0	?	102.6*	-2.6
COCc1cc(CN2CCN(CCCc3ccccc3)C(CCO)C2)ccc1OC (centres undefined)	7.8	1.0	-1.6	-11.9	-7.2
COc1cccc2c1cc1c(=O)n(CC(=O)N3CCN(c4ccccc4F)CC3)nc(C)n12	/	24.3	/	/	-6.5
COc1ccc(C2=Nn3c(nnc3-c3ccccc3OC)SC2)cc1OC	-3.5	0.1	1.2	3.9	36.9*
N#CCSc1nc2ccccc2c2nc3ccccc3n12	32.5*	3.3	-0.5	-6.1	5.1
CCCCN(CC)CCNC(=O)c1cc2c(-c3ccccc3F)nn(C)c2s1	-28.3	1.2	44.2*	8.1	-3.9
CN(C)S(=O)(=O)c1ccc(NC(=O)C2CC(=O)N(Cc3ccccc3)C2)cc1 (centres undefined)	-10.0	0.1	-1.5	-5.7	31.1*
C(#CC1CCCCC1)c1ccc2c(c1)COc1c3ccccc3nn1-2	2.4	0.3	0.6	4.9	33.9*
Cc1ccccc1-c1nnc(SCC(=O)Nc2cccnc2Cl)o1	/	/	0.1	-5.6	/
CC(C)c1cccc(OCCN2CCCC2)c1	70.5*	0.5	5.7	-22.7	-22.9
CC1CCCC(C)N1CCCNC(=O)Cn1ncc2c([nH]c3ccccc32)c1=O (centres undefined)	7.8	0.1	1.5	-8.7	-3.5
CCc1c(C)nc2nc(SCc3ccccc3Cl)[nH]n2c1=O	31.9*	0.4	-0.7	-1.8	-2.4
Cc1cc(NC2CCCCC2)nc2ccccc12	44.0*	-0.5	-3.8	-13.6	-19.3
COc1ccc(CNC(=O)c2cccn2-c2nnc(N3CCCC3)s2)c(OC)c1	/	-0.7	/	/	-2.2
COc1ccc(NC(=O)CCC(=O)Nc2ccc3nc(N4CCOCC4)cc(C)c3c2)c(OC)c1	16.2	-0.4	4.4	-1.1	-6.7
Cc1ccc(NC(=O)c2ccc(-n3cncn3)c([N+](=O)[O-])c2)cc1	-26.7	0.9	1.9	-7.1	2.7
SMILES	D2 antag	D2 ag-1	D2 ag-2	D2 PAM-1	D2 PAM-2
COC(=O)c1ccc(NC(=O)C2CCN(S(=O)(=O)c3ccc4c(c3)CCCN4C(C)=O)CC2)cc1	/	-0.4	/	/	-8.7
COc1ccccc1C(=O)NC1(C(F)(F)F)C(=O)NC(C)=C1C#N (centres undefined)	/	-0.1	/	/	-13.1
COc1cccc(-n2ccnc2SCC(=O)Nc2ccccc2)c1	50.4*	-0.1	-3.9	-32.0	-22.9
Cc1cccc(C(=O)O/N=C(\N)Cc2ccc([N+](=O)[O-])cc2)c1	15.7	0.4	?	148.1*	5.7
Cc1cc(Cl)c2oc(C(=O)N(C)C3CCOC3)c(C)c2c1 (centres undefined)	-7.3	-0.5	-2.1	-14.0	88.1*
COc1ccccc1C(=O)NCCn1cc(SCc2ccc(C)cc2)c2ccccc21	/	0.4	/	/	12.0
COc1ccccc1CN1CC(C(=O)N2CCN(c3ccc(F)cc3)CC2)CC1=O (centres undefined)	-9.3	-0.8	0.3	-11.0	32.3*
CCOC(=O)c1cc(-c2ccc(OC)cc2)n(CCC(=O)NCCc2ccc(OCC)c(OCC)c2)c1C	/	0.9	/	/	0.0
S=C(NCc1ccc(Cl)cc1)NC1CCN(Cc2ccccc2)CC1	70.8*	1.5	7.4	-20.4	-26.7
O=C(CN1CCc2ccccc2C1)Nc1ccccc1Cl	60.6*	30.5*	7.9	-40.6	-4.6
CCOC(=O)c1c(SCC(=O)Nc2nc(C)cs2)nc(=O)[nH]c1C	32.0*	0.1	-3.4	-4.0	4.3
CCOc1ccccc1NC(=O)CSc1ncc(S(=O)(=O)c2ccc(C)c(C)c2)c(N)n1	/	-1.5	/	/	6.0
CN(Cc1ccccc1)C(=O)c1cccc(NC(=O)c2ccco2)c1	-8.0	-0.5	-5.0	-5.3	-8.0
CCOc1cc(C(=O)Nc2ccc(S(=O)(=O)N3CCOCC3)cc2)cc(OCC)c1OCC	1.7	-1.1	-3.7	-21.6	-7.9
CCN1C(=O)OC2(CCCCC2)C1(C)O (centres undefined)	6.6	0.3	/	/	40.5*
Cc1cc(Cl)ccc1OCC(=O)N(Cc1sccc1C)C1CCS(=O)(=O)C1 (centres undefined)	/	6.3	/	/	9.0
O=C(Nc1cccc(Cl)c1Cl)c1cc2nc(-c3ccc(Cl)cc3)cc(C(F)(F)F)n2n1	/	/	/	/	0.2
COc1ccc(NC(=O)NCc2cccn2Cc2ccc(F)cc2)cc1OC	/	/	/	/	-0.1
O=C(NNC(=O)c1ccc(NC(=O)c2ccccc2)cc1)c1ccc(F)cc1	-2.9	-0.6	1.3	-2.7	4.9
COc1cc(Nc2ncc3c(n2)CCN(Cc2ccc(OC(C)C)c(OC)c2)C3)cc(OC)c1	/	0.1	/	/	1.4
O=C(COc1ccccc1Cl)Nc1ccccc1C(=O)Nc1cccc(C(=O)O)c1	30.6*	0.1	-0.9	-4.2	-0.6
O=C(CCS(=O)(=O)c1cccc2nsnc12)N1CCN(Cc2ccc3c(c2)OCO3)CC1	1.5	36.2*	-1.1	-7.0	-3.8
Cc1cccc(C(=O)NC(=S)N2CCc3ccccc3C2)c1	8.6	0.7	-4.5	-16.9	7.2
Cc1oc2ccc(O)cc2c1C(=O)c1ccc([N+](=O)[O-])cc1	-3.2	0.0	7.3	53.6*	0.8
COc1ccc(CCNC(=S)NCCc2ccc(OC)c(OC)c2)cc1OC	0.5	-0.8	-1.1	-4.6	7.2
CCC(=O)c1ccccc1OCCN1CCN(Cc2ccccc2)CC1	110.0*	-1.0	-7.3	-6.6	-26.4
O=C(NNC1CC(=O)N(c2ccc(Br)cc2)C1=O)c1ccco1 (centres undefined)	-2.5	37.5*	1.9	-18.5	-20.8

Assay outcomes: PubChem BioAssay, National Center for Advancing Translational Sciences (NCATS)
